Results on 14 compounds are retold here after PubChem BioAssay.

The nature of assay [1]: stimulators of nuclear beta-catenin in C2C12, primary screen, imaging, WNT3A-conditioned medium, mouse C2C12, NPC library (AID 1117326; in the data active means nuclear beta-catenin stimulation mostly above about 4.2%, no sharp cut-off; inactive means mostly below about 10%; further: reference of the scale not given here). The note with it: stronger effect = higher value.
Assay [2] can be described thus: stimulators of insulin release from INS-1E, primary screen, cell-based, 5 mM glucose, NPC library (AID 1117329;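 active means compound raises insulin release from rat beta cells at 5 mM glucose, no numeric limit stated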; further: reference of the scale not given here). The note with it: rat INS-1E insulin secretion, at 10 µM, stronger effect = higher value.
A short description of assay [3]: growth inhibition of GSK3B-pretreated HCT116 cells – cell-based, CellTiter-Glo, 0.2 to 20 µM (AID 1117336;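 active means compounds lowering colon cancer cell viability after pretreatment blocking the GSK3B kinase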). The note with it: HCT116 viability after GSK3B inhibitor, at 20 µM, stronger effect = higher value.
Assay [4] in a line: inhibition of endothelial tube formation, primary screen, imaging, VEGF stimulated, CD31 staining, tube area, NPC library (AID 1117340;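 active means compound that reduces growth-factor-driven endothelial tube area in a mixed cell culture, no cutoff stated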). The settings on record: VEGF-stimulated ADSC/ECFC co-culture, at 10 µM, stronger effect = higher value.
The nature of assay [5]: glucagon-like peptide 1 release enhancers, primary assay, NCI-H716 cell line, NPC library (AID 1117341;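 active means compound raises GLP1 secretion from the human gut endocrine cells, with no numeric limit stated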; further: reference of the scale not given here). The settings on record: NCI-H716 cells, at 10 µM, stronger effect = higher value.
Assay [6] is described as follows: HCT116 colon cancer cell growth inhibition, primary screen, CellTiter-Glo luminescence, NPC library (AID 1117342). The settings on record: at 20 µM (top of the series).
Assay [7] in a line: CellTiter-Glo luminescent readout of SW480 viability loss, NPC library primary (AID 1117343;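 active means compounds that lower viability of the colon cancer cells in the luminescence readout, with no numeric limit stated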). The settings on record: CellTiter-Glo luminescence; at 20 µM (top of the series).
Assay [8] in a line: decreased DLD-1 cellular survival, CellTiter-Glo luminescent readout, NPC compound collection, primary HTS (AID 1117346;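 active means compounds that lower survival of DLD-1 colon cancer cells in the luminescence readout, no cutoff given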). The settings on record: DLD-1 viability, CellTiter-Glo luminescence; at 20 µM (top of the series).

Activity calls are given as the source filed them.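 How the source made its calls, unless noted: active means compounds that lower survival of HCT116 colon cancer cells in the luminescence readout, no numeric limit stated; inactive means the rest.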

As to `CC(C)[C@H]1CC[C@H](C)C[C@H]1O`, the nuclear beta-catenin stimulation is -2.2% (inactive) in assay [1] (at 10 µM) and -0.8% in assay [1] (stimulation, at 2 µM). Further, in assay [2], the insulin secretion stimulation is 2.4% (inactive). In assay [3], the viability decrease is 2% (inactive). Further, the tube area decrease in assay [4] was -11.4% (inactive). Also, the GLP1 secretion stimulation in assay [5] is 7.7% (inactive). In addition, in assay [6], the inhibition of viability is 8.8% (inactive). The viability decrease (inhibition) is 17.2% (inactive) in assay [7] and 5.7% (active) in assay [8].
As to `COc1ccc2c(c1)CCCC2=O`, the nuclear beta-catenin stimulation was 1.5% (inactive) in assay [1] (at 10 µM) and -0.1% in assay [1] (stimulation, at 2 µM). Also, in assay [2], the insulin secretion stimulation was 1.3% (inactive). Also, in assay [3], the viability decrease is 5.2% (inactive). The tube area decrease in assay [4] is 13.5% (inactive). Further, in assay [5], the GLP1 secretion stimulation is 0.1% (inactive). Also, the inhibition of viability in assay [6] is 8.5% (inactive). The viability decrease (inhibition) in assay [7] is -3.8% (inactive); in assay [8], -12% (inactive).
With `CC(C)=CCCC(C)=CCCC(C)=CCCC(C)=CCC1=C(C)C(=O)c2ccccc2C1=O`, the nuclear beta-catenin stimulation in assay [1] (at 10 µM) was -0.4% (inactive); in assay [1] (stimulation, at 2 µM), 0%. In assay [2], the insulin secretion stimulation was 0.5% (inactive). For the same compound, the viability decrease in assay [3] is 27.6% (inactive). Besides, the tube area decrease in assay [4] is 3.6% (inactive). In addition, the GLP1 secretion stimulation in assay [5] was -0.8% (inactive). In addition, the inhibition of viability in assay [6] is 37.8% (inactive). In addition, the viability decrease (inhibition) was 12.3% (inactive) in assay [7] and 11.1% (inactive) in assay [8].
As for `CCOC(=O)C(=O)CCc1ccccc1`, the nuclear beta-catenin stimulation in assay [1] (at 10 µM) was 0.7% (inactive); in assay [1] (stimulation, at 2 µM), 2%. In addition, in assay [2], the insulin secretion stimulation is 2.2% (inactive). The viability decrease in assay [3] was -4.7% (inactive). Further, the tube area decrease in assay [4] is -7.2% (inactive). Also, the GLP1 secretion stimulation in assay [5] is 5% (inactive). Moreover, the inhibition of viability in assay [6] is 10.3% (inactive). Besides, the viability decrease (inhibition) was -2.4% (inactive) in assay [7] and 1% (inactive) in assay [8].
For `O=C(O)Cc1ccccc1Oc1ccc(Cl)cc1Cl`, the nuclear beta-catenin stimulation is 0.5% (inactive) in assay [1] (at 10 µM) and 0.7% in assay [1] (stimulation, at 2 µM). Further, the insulin secretion stimulation in assay [2] was 1.5% (inactive). Further, in assay [3], the viability decrease is -7.6% (inactive). In addition, the tube area decrease in assay [4] is 3.2% (inactive). The GLP1 secretion stimulation in assay [5] was 1% (inactive). The inhibition of viability in assay [6] was -0.8% (inactive). Further, the viability decrease (inhibition) was -5% (inactive) in assay [7] and 5.9% (inactive) in assay [8].
Regarding `Cc1ccc(-c2ccccc2C#N)cc1`, the nuclear beta-catenin stimulation in assay [1] (at 10 µM) was 1.4% (inactive); in assay [1] (stimulation, at 2 µM) it was 6.2%. The insulin secretion stimulation in assay [2] was 0.25% (inactive). Also, the viability decrease in assay [3] is 3.2% (inactive). Also, in assay [4], the tube area decrease was -5.1% (inactive). In assay [5], the GLP1 secretion stimulation is 2.4% (inactive). In assay [6], the inhibition of viability is -1.3% (inactive). The viability decrease (inhibition) in assay [7] is -24.5% (inactive); in assay [8], -11% (inactive).
Consider `CCOC(=O)c1ccc(O)c(O)c1`, for which the nuclear beta-catenin stimulation in assay [1] (at 10 µM) was 4.9% (inactive); in assay [1] (stimulation, at 2 µM), 3.4%. In addition, in assay [2], the insulin secretion stimulation is 4% (inactive). The viability decrease in assay [3] was 88.4% (active). Also, in assay [4], the tube area decrease was 24% (inactive). For the same compound, in assay [5], the GLP1 secretion stimulation is -0.3% (inactive). Also, the inhibition of viability in assay [6] was 63.9% (active). The viability decrease (inhibition) is 77.7% (active) in assay [7] and 56.4% (active) in assay [8].
On to `CNc1c2c(nn1C)CCCC2`, for which the nuclear beta-catenin stimulation in assay [1] (at 10 µM) was 0.2% (inactive); in assay [1] (stimulation, at 2 µM), 0.4%. For the same compound, the insulin secretion stimulation in assay [2] is 0% (inactive). Besides, the viability decrease in assay [3] is -3.4% (inactive). Further, the tube area decrease in assay [4] is 16.1% (inactive). Moreover, the GLP1 secretion stimulation in assay [5] is 0% (inactive). Also, the inhibition of viability in assay [6] was -4.2% (inactive). Moreover, the viability decrease (inhibition) is -2.2% (inactive) in assay [7] and 0.1% (inactive) in assay [8].
On to `CCCC(=O)O[C@]1(C(=O)CC)CC[C@H]2[C@@H]3CCC4=CC(=O)CC[C@]4(C)[C@H]3[C@@H](O)C[C@@]21C`, for which the nuclear beta-catenin stimulation in assay [1] (at 10 µM) is -0.2% (inactive); in assay [1] (stimulation, at 2 µM), 1.5%. In addition, the insulin secretion stimulation in assay [2] is 6.6% (inactive). For the same compound, the viability decrease in assay [3] is 12.1% (inactive). Moreover, in assay [4], the tube area decrease is -2.7% (inactive). In addition, the GLP1 secretion stimulation in assay [5] is 5.3% (inactive). The inhibition of viability in assay [6] was 18.1% (inactive). The viability decrease (inhibition) in assay [7] was 35.2% (inactive); in assay [8], 25.5% (inactive).
On to `COC(=O)Nc1nc2ccc(C(=O)C3CC3)cc2[nH]1`, for which the nuclear beta-catenin stimulation was 41.8% (active) in assay [1] (at 10 µM) and 54.5% in assay [1] (stimulation, at 2 µM). Besides, in assay [2], the insulin secretion stimulation is 1.9% (inactive). Moreover, in assay [3], the viability decrease was 93.1% (active). Besides, the tube area decrease in assay [4] is 103% (active). Also, in assay [5], the GLP1 secretion stimulation is -0.3% (inactive). In assay [6], the inhibition of viability was 87.9% (active). The figures for the viability decrease (inhibition) in assay [7] and in assay [8] were 32.9% (inactive) and 51.6% (active), respectively.
For the compound `CC(C)C(=O)Nc1cccc(C(F)(F)F)c1`, the nuclear beta-catenin stimulation was 1% (inactive) in assay [1] (at 10 µM) and 1.2% in assay [1] (stimulation, at 2 µM). Moreover, in assay [2], the insulin secretion stimulation is 2.1% (inactive). For the same compound, in assay [3], the viability decrease was 9.3% (inactive). In assay [4], the tube area decrease is -5.2% (inactive). In assay [5], the GLP1 secretion stimulation is 4.8% (inactive). In addition, the inhibition of viability in assay [6] is 0.9% (inactive). The values for the viability decrease (inhibition) in assay [7] and in assay [8] were -24.6% (inactive) and -1% (inactive), respectively.
Turning to `CCC1(c2cnc[nH]2)Cc2ccccc2C1`, the nuclear beta-catenin stimulation in assay [1] (at 10 µM) is 1.2% (inactive); in assay [1] (stimulation, at 2 µM), 1.5%. The insulin secretion stimulation in assay [2] is 13.1% (inactive). Further, in assay [3], the viability decrease is 38% (inactive). Further, the tube area decrease in assay [4] is 22.4% (inactive). Also, the GLP1 secretion stimulation in assay [5] was -3.3% (inactive). Further, the inhibition of viability in assay [6] is -0.4% (inactive). For the same compound, the viability decrease (inhibition) is 19.3% (inactive) in assay [7] and 38.2% (inactive) in assay [8].
For the compound `CCC(=O)Oc1ccc2c(c1)CC[C@@H]1[C@H]2CC[C@]2(C)[C@@H](OC(=O)CC)CC[C@@H]12`, the nuclear beta-catenin stimulation in assay [1] (at 10 µM) was -0.2% (inactive); in assay [1] (stimulation, at 2 µM), 0.2%. Besides, the insulin secretion stimulation in assay [2] is 0.1% (inactive). The viability decrease in assay [3] was 33.4% (inactive). The tube area decrease in assay [4] is 28% (inactive). In assay [5], the GLP1 secretion stimulation was 2.4% (inactive). In addition, in assay [6], the inhibition of viability was 42.6% (inactive). Besides, the viability decrease (inhibition) in assay [7] is 49.6% (inactive); in assay [8], 2.6% (inactive).
On to `CCCc1c2oc(C(=O)O)cc(=O)c2cc2c(=O)cc(C(=O)O)n(CC)c12`, for which the nuclear beta-catenin stimulation in assay [1] (at 10 µM) was -1.6% (inactive); in assay [1] (stimulation, at 2 µM) it was -1%. Besides, the insulin secretion stimulation in assay [2] is 2.6% (inactive). In assay [3], the viability decrease is 7.4% (inactive). In addition, the tube area decrease in assay [4] is -19.4% (inactive). Also, the GLP1 secretion stimulation in assay [5] was -2.3% (inactive). The inhibition of viability in assay [6] is 18.2% (inactive). For the same compound, the viability decrease (inhibition) in assay [7] was 34.6% (inactive); in assay [8], 15.2% (inactive).
